# Compounds without any hit were thinned out: in the full panel of roughly 83,000, 20% have a hit.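 Compound tested at a single concentration for 48 hours in 96-well plates; a percent growth value below 10 was scored as active.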 Calls of active or inactive are those of the source.
# System: NCI-H322M lung
# Test: NCI-60 one-dose screen, 48 h (100 = growth as untreated, 0 = no growth, -100 = all killed)
# Conditions: 10 µM unless noted
# Procedure: Growth inhibition of the NCI-H322M human Non-Small Cell Lung tumor cell line is measured as a screen for anti-cancer activity. Cells are grown in 96 well plates and exposed to the test compound for 48 hours. Compounds are tested at a single concentration, which is 10^-5 M for most compounds. The reported endpoint is percent growth (GI% or GIPRCNT), where numbers from 0 - 100% represent growth inhibition, and numbers from -100% - 0 represent cell death. For example, a value of 40 represents 60% growth inhibition. A value of 0 means no net growth occurred over the course of the experiment. A value of -40 indicates 40% of cells at the beginning of the experiment died by the end of the experiment. A value of -100 means all cells are dead at the end of the experiment.
# NCI-60 Human Tumor Cell Lines Screen was performed using the standard one-dose NCI protocol, which is described in more detail at https://dtp.cancer.gov/discovery_development/nci-60/default.htm.
# Compounds with GIPRCNT values below 10 were considered active. Activity score was based on GIPRCNT using the following formula: […]
# Score is 0 for GIPRCNT values of 100 or above, 50 for GIPRCNT values of 0, and 100 for GIPRCNT values of -100.
row,SMILES,growth
1,N#CC1=C(N)Oc2c(sc3c(Br)cccc23)C1c1ccc([N+](=O)[O-])cc1 (stereo not given),40.6% (inactive)
2,Cc1nc(NC(=O)COc2ccc(/C=C3\Cc4ccc(Cl)cc4C3=O)cc2)sc1C,183% (inactive)
3,CN1CCN(CC(=O)N2c3cccc4cccc(c34)N(C(=O)CN3CCN(C)CC3)C2c2cn(-c3ccccc3)nc2-c2cccc([N+](=O)[O-])c2)CC1,32.9% (inactive)
4,CC(=O)O.CN1[CH-]N(Cc2ccc(C#N)cc2)c2ccccc21.[Ag+],105% (inactive)
5,COc1cccc(Oc2ccccc2NC(=O)CNC(=O)c2cccc3ccccc23)c1,32.6% [5 µM] (inactive)
6,CCOC(=O)c1c(C)nc2c(c1N)CC(=O)N2Cc1ccc(F)cc1,107% (inactive)
7,Cc1oc2nc[nH]c(=O)c2c1C(=O)/C=C/c1ccc(Br)cc1,2.39% (active)
8,CN(C)CC#Cc1ccc2ncc(C#N)c(Nc3ccc(F)c(Cl)c3)c2c1,14.9% (inactive)
9,NCCOc1ncccc1/C=C1\c2ccccc2-c2ccc(C(F)F)cc21,98.8% (inactive)
10,FC(F)(F)c1cc(Nc2ccc3c(OCCCN4CCOCC4)cccc3n2)ccc1Cl,51.5% (inactive)
11,Cc1ccc(S(=O)(=O)N/N=C/C2(c3ccccc3)CC2)cc1,111% (inactive)
12,O=C(/C=C/c1sc(Cl)nc1Cl)c1ccccc1,95% (inactive)
13,C=CCc1cc(C)ccc1NC(C(=O)NCC(=O)OC)c1ccccc1 (stereo not given),95.3% (inactive)
14,Oc1ccc(Cl)cc1Cc1cc(Cl)cc(Cl)c1O,29.9% (inactive)
15,CC([C@H]1CCC2C3CCC4C(=O)C(NC=O)=CC[C@]4(C)C3CC[C@@]21C)N(C)C (stereo not given in full),30.4% (inactive)
16,COc1ccc(-n2c(N)c(-c3nc4ccccc4[nH]3)cc(C#N)c2=O)cc1,102% (inactive)
17,COc1ccc(OC)c(/C=C2\Oc3cc(OCCN4CCC(Cc5ccccc5)CC4)ccc3C2=O)c1,94% (inactive)
18,O=C(CCc1nnc(-c2c(Cl)cccc2Cl)o1)c1nc2ccccc2[nH]1,76% (inactive)
19,COc1ccc2c(c1)c(-c1nn3cc(-c4cccs4)nc3s1)cn2C,55.8% (inactive)
20,CCCCC1CCCC12NC(=O)NC2=O (stereo not given),98.3% (inactive)

row,SMILES,growth
1,CCc1cccc2c3c(sc12)C(c1ccc(F)cc1)C(C#N)=C(N)O3 (stereo not given),57.7% (inactive)
2,COc1ccc(-c2cnc3ccccc3n2)cc1,95.2% (inactive)
3,O=c1ccc(N=Nc2ccc([N+](=O)[O-])cc2)ccc1O,17.6% (inactive)
4,Cc1cc(-c2cc(C)c(N)cc2C)c(C)cc1N,118% (inactive)
5,COc1cc(/C=C/c2ccccc2)cc(OC)c1,114% (inactive)
6,Cc1nn(-c2ccccc2)c(-n2ccnc2)c1/C=N/Nc1nc(-c2ccc(Cl)c(Cl)c2)cs1,76% (inactive)
7,CN1CCN(c2ccc(-c3ccc4ncc(C#N)c(Nc5ccc(F)c(Cl)c5)c4c3)cc2)CC1,19.7% (inactive)
8,Cc1ccc(C(=O)NN2C(=O)CSC2c2cccc([N+](=O)[O-])c2)cn1 (stereo not given),104% (inactive)
9,CCCCOc1ccc(/C=N/NC(N)=S)cc1,94.9% (inactive)
10,CC1Cc2c(ncn3c(-c4ccc(F)cc4)nnc23)N(C)c2ccccc21 (stereo not given),2.19% (active)
11,OC(COc1ccccc1Cl)CN1CCN(c2cccc(Cl)c2)CC1 (stereo not given),108% (inactive)
12,COc1ccc(CNC(=O)C(=O)[C@H](Cc2ccccc2)NC(=O)c2[nH]c3ccccc3c(=O)c2C)cc1,96.8% (inactive)
13,COc1cccc(Cc2cc(-c3ccccc3)nn(CC(=O)c3ccccc3)c2=O)c1,94.1% (inactive)
14,CNc1ccc(Nc2cccc(C)c2)c2c1C(=O)c1ccccc1C2=O,82.1% (inactive)
15,C=C1CC[C@@]2(C#N)[C@H]3[C@H](CC[C@@H]2C)[C@@H](C)C[C@@H](CC(C)(C)C#N)[C@H]13,90.2% (inactive)
16,NC(=O)Nc1ccc2ncnc(Nc3ccc(Cl)cc3)c2c1,18% (inactive)
17,COc1ccc(C2NC(=O)C(C#N)c3c2sc2c(F)cccc32)c(OC)c1 (stereo not given),90.4% (inactive)
18,CCc1cccc2c3c(sc12)C(c1ccc(Cl)cc1)C(C#N)=C(N)O3 (stereo not given),49.6% (inactive)
19,O=C1/C(=C/c2ccc(F)cc2)Sc2c(Br)cccc21,72.6% (inactive)
20,CCC(=O)Nc1ccc(-c2nc(-c3cccc(OC)c3)c(-c3ccnc(Br)c3)[nH]2)cc1,67.4% (inactive)

# — PubChem BioAssay (NCI)
